According to PubChem BioAssay AID624442 (Broad Institute, 2012):

assay: reactive oxygen species induction in U2OS, dose response, U2OS cells, fluorescence, dry powder, set 2 (AID 624442); conditions: U2OS ROS induction, H2DCF-DA fluorescence, stronger effect = higher value; at 38 µM unless noted;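 active means activation curve reaches 40% at a concentration no higher than the top valid dose tested; inactive means signal falling instead of rising, plus the rest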

Max activation, inactive:
Cc1ccccc1CSc1nnc(N)s1 16.2% [at 19.5 µM], O=C(Nc1nc(SCc2ccccc2)ns1)C1CCC1 30.8%, Nc1nc(SCc2ccc(F)cc2)ns1 15.9% [at 1.2 µM], Nc1nc(SCc2ccc(Cl)cc2Cl)ns1 32.3% [at 0.3 µM], Nc1nc(SCc2ccccc2)ns1 14.6% [at 5 µM], Cc1cccc(CSc2nsc(N)n2)c1 24.3% [at 19.5 µM], Nc1nc(SCc2ccccc2Cl)ns1 17.6% [at 5 µM], Cc1ccccc1CSc1n[nH]c(N)n1 25.1% [at 1.2 µM], Nc1nc(S(=O)(=O)Cc2ccccc2)ns1 18.5% [at 0.6 µM], O=C(Nc1nc(SCc2ccccc2)ns1)C1CC=CCC1 (configuration not stated) 65.2%, Cc1ccccc1CSc1nsc(N)n1 27.9% [at 19.5 µM], O=C(Nc1ccccc1)Nc1nc(SCc2ccccc2)ns1 11.1%
